Experimental data reported in PubChem BioAssay (EPA / NIEHS).
Inconclusive results are not listed. Calls of active or inactive are those of the source. Rule for the calls, unless noted: active = hit-call score of the fitted dose curve at least 0.9, where 1 is the maximum; inactive = score below 0.9.

assay: CCTE_Mundy_HCI_Cortical_Synap_Neur_Matur_SynapseCount: CCTE's Synaptogenesis and Neurite Maturation Assay in rat cortical cells for Synapse Count, Mundy Lab (AID 2284218)
Summary of the method: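 Rat primary cortical cultures, AraC at DIV 5, chemical dosing DIV 7 to DIV 12 (288.33 h). Fixed cells stained for MAP2, synaptophysin and Hoechst; synapses per neuron counted by high-content imaging, loss of signal versus DMSO.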

With `CC(=O)CC(c1ccccc1)c1c(O)c2ccccc2oc1=O` (configuration not stated) as the molecule, how does the outcome read?
The outcome was “inactive”.

With `CN(C)CCCN1c2ccccc2Sc2ccc(Cl)cc21` as the molecule, how does the AC50 read?
Its AC50 is 11.8 µM (active).

Which outcome does the source give for `O=C1NC(=O)C(c2ccccc2)(c2ccccc2)N1` here?
Its outcome is “inactive”.

With `OCC(O)CO` as the molecule, how does the outcome read?
Its outcome is “inactive”.

assay: CCTE_Mundy_HCI_Cortical_Synap_Neur_Matur_NeuriteCount: CCTE's Synaptogenesis and Neurite Maturation Assay in rat cortical cells for Neurite Count, Mundy Lab (AID 2284222);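 for outcome: exposure from day 7 to day 12 in vitro with readout at day 12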
Summary of the method: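 Rat cortical neurons, 96-well; AraC DIV 5; chemical + media change DIV 7; end DIV 12. Fix PFA/Hoechst, anti-MAP2 + anti-synaptophysin IF. HCI neurite count vs DMSO baseline.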

With `CC(=O)CC(c1ccccc1)c1c(O)c2ccccc2oc1=O` (configuration not stated) as the molecule, how does the outcome read?
Its outcome is “inactive”.

With `CN(C)CCCN1c2ccccc2Sc2ccc(Cl)cc21` as the molecule, how does the AC50 read?
Its AC50 is 21.1 µM (active).

For `OCC(O)CO`, which outcome is on record?
Its outcome is “inactive”.

assay: CCTE_Mundy_HCI_Cortical_Synap_Neur_Matur_CellBodySpotCount: CCTE's Synaptogenesis and Neurite Maturation Assay in rat cortical cells for Cell Body Spot Count, Mundy Lab (AID 2284223)
Summary of the method: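 Primary rat cortical cultures, AraC added at DIV 5; dosed DIV 7 through DIV 12 […]. Fixed, stained for MAP2 and synaptophysin with Hoechst; cell body-associated synaptophysin puncta per neuron counted by high-content imaging, loss vs DMSO.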

With `CC(=O)CC(c1ccccc1)c1c(O)c2ccccc2oc1=O` (configuration not stated) as the molecule, how does the outcome read?
The outcome was “inactive”.

With `CN(C)CCCN1c2ccccc2Sc2ccc(Cl)cc21` as the molecule, how does the outcome read?
Its outcome is “inactive”.

Which outcome does the source give for `O=C1NC(=O)C(c2ccccc2)(c2ccccc2)N1` here?
Its outcome is “inactive”.

With `OCC(O)CO` as the molecule, how does the outcome read?
Its outcome is “inactive”.

assay: CCTE_Mundy_HCI_hNP1_Pro_ResponderAvgInten: CCTE's Proliferation Assay in human neuroprogenitor cells, Mundy Lab (AID 2284224; active = hit-call score of the fitted dose curve at least 0.9, where 1 is the maximum;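 note: human neural progenitor cells hNP1 derived from WA09 embryonic stem cells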)
Summary of the method: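 Proliferation read as average intensity of BrdU-positive cells, imaged at 26.25 h post-dosing: chemical exposure started after 40–44 h culture, BrdU during final 4 h, paraformaldehyde fixation. Positive-direction fit relative to DMSO.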

For `CC(=O)CC(c1ccccc1)c1c(O)c2ccccc2oc1=O` (configuration not stated), which outcome is on record?
The outcome was “inactive”.

With `CN(C)CCCN1c2ccccc2Sc2ccc(Cl)cc21` as the molecule, how does the outcome read?
Its outcome is “inactive”.

For `OCC(O)CO`, which outcome is on record?
The outcome was “inactive”.

assay: TAMU_HCS_1.5hr_SingleDonor1434_Cytotoxicity: Cytotoxicity Assessment using High-content Screening (HCS) Fluorescent Imaging for the Texas A&M University (TAMU) 1.5-hr Human Induced Pluripotent Stem Cell (iPSC)-derived Cardiotoxicity Assay (AID 2284234; active = hit-call score of the fitted dose curve at least 0.9, where 1 is the maximum)
Summary of the method: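 Human iPSC-derived cardiomyocytes dosed at 0.2, 1, 10, 100 uM final (0.5% DMSO) for 90 min at 37 C. Hoechst 33342-stained nuclei counted by 10x high-content imaging; POD is EC10, a 10% drop in total cell count versus DMSO.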

With `COC(=O)[C@H]1[C@H]2C[C@@H]3c4[nH]c5cc(OC)ccc5c4CCN3C[C@H]2C[C@@H](OC(=O)c2cc(OC)c(OC)c(OC)c2)[C@@H]1OC` as the molecule, how does the outcome read?
The outcome was “inactive”.

Which outcome does the source give for `Cc1occc(=O)c1O` here?
The outcome was “inactive”.

Which outcome does the source give for `O=C(O)CC(O)(CC(=O)O)C(=O)O` here?
Its outcome is “inactive”.
